# D1 antagonist = human D1 dopamine receptor antagonism; P21728; HEK293 TREx D1 cells, calcium flux, dopamine EC80; stronger effect = lower value; activity change, negative = inhibition, % at 10 µM; actives 3.2% (n = 360,000); AID 504652; in the data active means activity change below about -30%; further: on the % scale 0 is the no-effect control and ±100 the full control effect
# Target sequence (P21728 whole entry, looked up): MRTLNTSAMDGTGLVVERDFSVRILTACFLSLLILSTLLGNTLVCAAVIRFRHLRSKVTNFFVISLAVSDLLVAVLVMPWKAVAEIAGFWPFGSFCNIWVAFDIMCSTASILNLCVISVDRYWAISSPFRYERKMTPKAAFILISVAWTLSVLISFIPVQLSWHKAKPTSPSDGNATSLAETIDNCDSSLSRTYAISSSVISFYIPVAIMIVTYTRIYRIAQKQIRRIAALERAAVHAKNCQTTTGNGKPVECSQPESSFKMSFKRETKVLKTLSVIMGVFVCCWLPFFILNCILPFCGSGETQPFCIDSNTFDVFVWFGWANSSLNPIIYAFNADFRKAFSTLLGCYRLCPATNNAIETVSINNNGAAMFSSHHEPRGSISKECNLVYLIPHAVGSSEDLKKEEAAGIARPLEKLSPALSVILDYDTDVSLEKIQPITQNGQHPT
#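 Kinetic fluorescence of a calcium dye serves as the read-out. D1-expressing Hek293 Trex cells, induced overnight at 30 C, are exposed to compound for 180 s before an EC80 dopamine addition, then read 180 s further.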
# D1 potentiator = enhances dopamine response at the human D1 receptor. AID 504651. P21728. HEK293 TREx D1 cells, calcium flux, dopamine EC20 potentiation. actives 0.036% (n = 360,000). potentiation, % at 10 µM; in the data active means potentiation above about 30%; further: 0% is about no effect
# TRHR agonist = activates the human TRH receptor; actives 0.18% (n = 360,000); activation, % at 2 µM; TRHR cells, calcium flux fluo-8, FDSS agonist mode; P34981; AID 493084; further: 0% is about no effect
#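 Read-out: compound-evoked intracellular calcium rise in TRHR cells, fluo-8 dye, kinetic FDSS fluorescence at 1 s/cycle following a 10-cycle baseline. Cells cultured overnight before dye loading (30 min–1.5 h, RT).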
# TRHR enhancer = TRH receptor (human) allosteric enhancement; TRHR cells, fluo-8 calcium fluorescence, EC20 TRH enhancement; enhancement, % at 2 µM; actives 0.66% (n = 360,000); AID 493056; in the data active means enhancement above about 30%; further: 0% is about no effect
#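 Enhancer read-out: after compound pinning and an initial kinetic agonist-mode read, an EC20 of TRH (10 nM final) was injected and fluo-8 calcium signal (Ex 480/Em 530) followed at 1 s/cycle for 100 cycles in TRHR-expressing cells.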
# D1 agonist = agonists of human D1 dopamine receptor; HEK293 T-REx D1 cells, calcium flux, agonist mode; actives 1% (n = 360,000); activation, % at 2 µM; P21728; AID 504660; further: 0% is about no effect
#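 Inducible HEK293 T-REx D1 cells, force-coupled to calcium signalling, were plated at 4000 cells/well with tetracycline and held overnight at 30 C. After no-wash calcium dye loading, compound-evoked calcium rise over 180 s flagged agonists.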
# * hit, by the source's call; . = not tested or not shown; ! = not active in a repeat. Most compounds without a hit are left out; they make up all but 4.7% or so of the library. Unless noted, no stated cut-off is given here; in the data, active means activation above about 30%; inactive means the rest.
SMILES,D1 antagonist,D1 potentiator,TRHR agonist,TRHR enhancer,D1 agonist
Cc1cccc(N2CCN(S(=O)(=O)c3ccc4c(c3)NC(=O)C(C)S4)CC2)c1C (stereo not drawn),16,1,0,0,5
O=[N+]([O-])c1ccc(NC(=S)N2CCN(c3ccccc3)CC2)cc1,-40*,-10,1,-3,9
CC1CCN(C2CCN(S(=O)(=O)c3ccc(F)cc3)CC2)CC1,-33*,2,0,-3,0
Cc1ccc(CNC(=O)C2CCC(=O)N2Cc2ccc(C)cc2)cc1 (stereo not drawn),-40*,-4,0,1,1
Cc1ccc(-c2noc(C3CCCN(C(=O)c4cccc(F)c4)C3)n2)cc1 (stereo not drawn),-31*,1,1,-3,11
COc1ccc(Cn2c(-c3ccccc3)nc3c(c(=O)c4ccccc4n3C)c2=O)cc1,6,40*,1,1,8
COc1cc(C)ccc1OCCSc1nc2ccc(NC(=O)c3cccs3)cc2s1,-5,-1,-1,3,0
CC(C)(C)c1ccc(C(=O)CCC(=O)OCC(=O)NCCc2ccc(S(N)(=O)=O)cc2)cc1,-34*,-4,0,4,5
Cc1ccc(C2CC(=O)Nc3c2c(C)nn3-c2nc(C)cc(C)n2)c(C)c1 (stereo not drawn),7,1,0,-1,-1
CCc1ccccc1NC(=O)C1=CC(c2ccc(OC)c(OC)c2)=NS(=O)(=O)N1C,-12,-2,0,3,35*!
CCCOc1cc(N(CC)CC)ccc1/C=C(/C#N)c1nc2ccc(C)cc2[nH]1,6,19,32*,9,-2
CC1(OC(=O)CCc2ccccc2)C(=O)C=C2C=C(c3ccc(C#N)cc3)N(c3ccccc3)C=C2C1=O (stereo not drawn),-37*,-5,0,6,7
COc1ccc(NC(=O)COC(=O)CNS(=O)(=O)/C=C/c2ccccc2)cc1OC,-3,-4,0,-12,1
COC(=O)c1ccc(NC(=O)CN2CCN(S(=O)(=O)c3cc(Cl)ccc3OC)CC2)cc1,2,-6,-2,0,38*
Cc1ccccc1C(=O)Nc1ccc2nc(Nc3cccc(C(F)(F)F)c3)cc(C)c2c1,-24,-2,1,-3,2
CC(C)(C)c1cc2cccnc2n1Cc1cccc(Cl)c1,-31*,-9,-1,-1,27
Cc1ccc2c(c1)C(=O)CC(O)(C(F)(F)F)O2 (stereo not drawn),-6,-5,0,-1,1
COc1ccc(NC(=O)CSc2nccn2Cc2ccccc2)c(OC)c1,-36*,-7,0,1,9
CCCCc1cc(=O)oc2cc(OCC(=O)N(CC)CC)ccc12,13,0,-2,0,2
COCCNC(=S)N/N=C(\C)c1ccc(O)cc1,-15,-5,-1,-5,4
COc1ccc(OC)c(CCNC(=O)Cn2sc3nc(C)cc(C)c3c2=O)c1,-48*,-10,-1,8,3
CN(C)/N=C/c1ccc([N+](=O)[O-])cc1[N+](=O)[O-],-3,-8,-1,-1,4
Cc1ccc(N2C(=O)[C@@H]3CSC(c4ccc(Cl)cc4)N3C2=O)cc1 (stereo partly drawn),-1,1,0,12,3
Cc1ccc(N(C)C(=O)c2sc3nc4n(c(=O)c3c2C)CCCC4)cc1C,10,1,1,-5,1
Cc1ccc(CSc2nnc(SCC(=O)N/N=C/C=C/c3ccccc3[N+](=O)[O-])s2)cc1,-10,3,1,7,3
SMILES,D1 antagonist,D1 potentiator,TRHR agonist,TRHR enhancer,D1 agonist
Cc1ccc(C)c(Cn2c(=O)n(Cc3ccco3)c(=O)c3oc4ccccc4c32)c1,10,-4,0,-3,1
CCCCN(C)CC(O)Cn1cc(/C=C/C(=O)c2cccs2)c2ccccc21 (stereo not drawn),-20,-8,6,-9,67*
O=C(Nc1ccc(S(=O)(=O)NCc2ccccc2)cc1)c1ccccc1[N+](=O)[O-],-72*,-7,2,1,16
CCOc1ccc(-c2nc(CSCC(=O)N3CCN(c4ccc(F)cc4)CC3)c(C)o2)cc1,3,-5,0,0,4
COc1cccc(C(=O)NCc2nc(-c3ccccc3)no2)c1OC,8,-1,0,0,5
Cc1ccc(C(=O)OC2OC(=O)C(Cl)=C2N2CCOCC2)cc1 (stereo not drawn),-17,-5,1,30*,9
Cc1cc(C)cc(-n2cnc3cc(C(=O)NCCc4ccccc4)ccc32)c1,3,-2,0,9,2
CCOC(=O)c1c(NC(=O)c2cc(-c3cccc(Cl)c3)on2)sc(C(C)=O)c1C,-8,0,0,6,1
CCN1CCN(C(=O)CCS(=O)(=O)c2cc3c(cc2Cl)NC(=O)CO3)CC1,-15,-6,0,2,1
Cc1n[nH]c(C)c1CN(C)C(=O)C1CCC(=O)N(CCc2cccc(F)c2)C1 (stereo not drawn),-33*,1,1,3,4
COc1ccc(C2CC(=O)Nc3c2c(C)nn3-c2nncc(-c3ccc(C)cc3)n2)c(OC)c1OC (stereo not drawn),18,-1,0,6,-1
O=S(=O)(c1ccc2ccccc2c1)N1CCN=C1SCc1cccnc1,-34*,-2,0,-9,3
CCOc1ccc(C(=O)Nc2c(C(=O)c3ccccc3)oc3ccccc23)cc1,7,4,32*,6,143*
Cc1n[nH]c(C)c1CCN(C)C(=O)C1CCC(=O)N(CC2CCCCC2)C1 (stereo not drawn),-10,-18,1,3,1
CCOc1ccc(Nc2cc(C)nc(-n3nc(C)cc3C)n2)cc1,-33*,-5,-1,-7,1
CCN(CC)CCCNC(=O)c1nn(C)c2c1CSc1ccccc1-2,-2,0,0,-4,1
Cc1ccc(C)c(NC(=O)CN2CCCN(Cc3cccc(Cl)c3)S2(=O)=O)c1,-79*,-2,0,1,6
COc1ccc(Nc2ncnc3c2cnn3-c2ccc(C)cc2)cc1Cl,-65*,-4,1,6,-1
CCO[C@H]1OC(C(N)=O)=C[C@@H](C)[C@@H]1CCCO,-15,-2,1,33*,-5
Cc1ccc(-c2ccc(SCC(=O)c3ccccc3)nn2)cc1,-17,-4,1,1,5
C=CCn1cc(C(=O)N2CCN(C)CC2)c(=O)c2cc(S(=O)(=O)N3CCCC3)ccc21,-2,.,0,-3,3
O=C(COC(=O)c1ccc(Cl)c([N+](=O)[O-])c1)NC1CCCC1,-24,-4,-1,-5,1

# High-throughput results as filed in PubChem.
